Of roughly 8,800 targets only a part is listed; those with a hit were picked by preference. About 0.5% of all pairs of compound and target were hits.
Legend:
Assay in all cases: log2 fold change, soluble protein after heating vs DMSO (PISA); higher = thermal stabilisation; K562 lysate, 10 uM; active = over 0.2 and 3.5 SD of the protein, either way, in both replicates (recomputed)
[1] = compound: C1=CC=C(C=C1)[C@H](COC2=CC3=C(C=C2)NC(=O)N3)NC(=O)C4=CC=CN(C4=O)CC5=CC(=C(C=C5)F)F
In short: (§1)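 K562 pellets were dounce-homogenised in PBS pH 7.4 with 1 mM MgCl2, and the crude extract at 1 mg/mL protein was treated with 10 μM compound for 30 min. Aliquots were heated for 3 min across 48°C-58°C, pooled, and brought to 0.5% NP-40 at 4°C; soluble protein was the supernatant after 21,000xg for 90 min. Soluble protein was quantified by TMTpro 16plex LC-MS/MS with channel sums equalised, and reported as log2 fold change in thermal stability against DMSO controls, with values from duplicates.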

[2] = compound: CC1=C(SC2=C1C(=N[C@H](C3=NN=C(N32)C)CC(=O)N)C4=CC=C(C=C4)Cl)C
In short: as §1

[3] = compound: CC1=C2C(=CC=C1)N=C(N(C2=O)C3=CC=CC=C3C)CN4C=NC5=C(N=CN=C54)N
In short: as §1

[4] = compound: Cc1sc2c(c1C)C(c1ccc(Cl)cc1)=N[C@@H](CC(=O)OC(C)(C)C)c1nnc(C)n1-2
In short: as §1

[5] = compound: c1ccc([C@@H]2C[C@H]2NC2CCNCC2)cc1
In short: as §1

Measured: log2 fold change

SPATA5 (UniProt Q8NB90)
Sequence of UniProt Q8NB90 (Q8NB90 whole entry, looked up): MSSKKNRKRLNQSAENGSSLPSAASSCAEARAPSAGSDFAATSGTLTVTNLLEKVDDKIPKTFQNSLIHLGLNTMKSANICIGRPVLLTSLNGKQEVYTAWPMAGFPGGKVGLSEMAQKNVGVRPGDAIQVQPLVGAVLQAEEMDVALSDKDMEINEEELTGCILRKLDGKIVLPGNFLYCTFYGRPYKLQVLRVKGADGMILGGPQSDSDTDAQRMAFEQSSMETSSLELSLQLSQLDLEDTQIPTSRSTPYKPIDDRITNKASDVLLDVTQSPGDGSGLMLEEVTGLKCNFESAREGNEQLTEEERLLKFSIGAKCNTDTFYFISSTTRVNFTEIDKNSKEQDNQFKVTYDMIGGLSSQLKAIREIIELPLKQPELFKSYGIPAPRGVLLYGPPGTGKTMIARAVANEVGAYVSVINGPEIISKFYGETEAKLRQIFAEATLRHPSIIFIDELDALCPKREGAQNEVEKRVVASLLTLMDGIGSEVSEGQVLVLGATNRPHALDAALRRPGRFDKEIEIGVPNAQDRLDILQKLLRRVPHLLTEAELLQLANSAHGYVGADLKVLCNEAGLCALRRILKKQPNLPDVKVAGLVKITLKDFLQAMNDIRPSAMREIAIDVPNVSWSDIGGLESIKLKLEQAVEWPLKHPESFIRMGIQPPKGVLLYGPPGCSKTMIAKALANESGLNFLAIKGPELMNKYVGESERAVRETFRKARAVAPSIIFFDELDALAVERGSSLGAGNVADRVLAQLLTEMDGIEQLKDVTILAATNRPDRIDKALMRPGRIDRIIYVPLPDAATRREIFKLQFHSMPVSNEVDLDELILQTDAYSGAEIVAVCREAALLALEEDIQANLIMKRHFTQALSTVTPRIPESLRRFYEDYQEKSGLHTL
inactive: [1] -0.024 | [2] -0.005 | [3] 0.026 | [4] 0.008 | [5] 0.02

TAF1B (UniProt Q53T94)
Sequence of UniProt Q53T94 (Q53T94 whole entry, looked up): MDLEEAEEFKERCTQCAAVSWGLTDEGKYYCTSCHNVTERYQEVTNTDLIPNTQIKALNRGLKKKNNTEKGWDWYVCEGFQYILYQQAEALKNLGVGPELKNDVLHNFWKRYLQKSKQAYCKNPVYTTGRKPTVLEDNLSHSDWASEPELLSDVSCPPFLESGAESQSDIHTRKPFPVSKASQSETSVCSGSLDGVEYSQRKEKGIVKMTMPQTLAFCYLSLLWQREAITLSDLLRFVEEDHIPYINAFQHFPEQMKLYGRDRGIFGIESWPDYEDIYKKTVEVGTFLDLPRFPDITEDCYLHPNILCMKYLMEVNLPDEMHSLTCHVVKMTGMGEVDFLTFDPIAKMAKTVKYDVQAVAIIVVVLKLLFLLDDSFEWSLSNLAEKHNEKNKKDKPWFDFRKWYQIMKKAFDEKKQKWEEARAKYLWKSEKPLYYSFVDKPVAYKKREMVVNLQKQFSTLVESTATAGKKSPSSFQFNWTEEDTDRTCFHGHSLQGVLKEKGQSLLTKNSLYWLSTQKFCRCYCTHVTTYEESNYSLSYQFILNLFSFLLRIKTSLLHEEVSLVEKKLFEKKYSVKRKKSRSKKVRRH
inactive: [1] -0.073 | [2] 0.071 | [3] 0.499 | [4] -0.13 | [5] -0.008

SMIM12 (UniProt Q96EX1)
Sequence of UniProt Q96EX1 (Q96EX1 whole entry, looked up): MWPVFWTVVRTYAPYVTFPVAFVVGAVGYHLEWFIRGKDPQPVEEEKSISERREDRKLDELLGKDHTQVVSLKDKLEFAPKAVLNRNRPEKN
inactive: [1] -0.026 | [2] -0.006 | [3] 0.004 | [4] 0.105 | [5] 0.153

SSB (UniProt E7ERC4)
inactive: [1] -0.137 | [2] 0.12 | [3] 0.186 | [4] -0.105 | [5] 0.444

TAF6L (UniProt Q9Y6J9)
Sequence of UniProt Q9Y6J9 (Q9Y6J9 whole entry, looked up): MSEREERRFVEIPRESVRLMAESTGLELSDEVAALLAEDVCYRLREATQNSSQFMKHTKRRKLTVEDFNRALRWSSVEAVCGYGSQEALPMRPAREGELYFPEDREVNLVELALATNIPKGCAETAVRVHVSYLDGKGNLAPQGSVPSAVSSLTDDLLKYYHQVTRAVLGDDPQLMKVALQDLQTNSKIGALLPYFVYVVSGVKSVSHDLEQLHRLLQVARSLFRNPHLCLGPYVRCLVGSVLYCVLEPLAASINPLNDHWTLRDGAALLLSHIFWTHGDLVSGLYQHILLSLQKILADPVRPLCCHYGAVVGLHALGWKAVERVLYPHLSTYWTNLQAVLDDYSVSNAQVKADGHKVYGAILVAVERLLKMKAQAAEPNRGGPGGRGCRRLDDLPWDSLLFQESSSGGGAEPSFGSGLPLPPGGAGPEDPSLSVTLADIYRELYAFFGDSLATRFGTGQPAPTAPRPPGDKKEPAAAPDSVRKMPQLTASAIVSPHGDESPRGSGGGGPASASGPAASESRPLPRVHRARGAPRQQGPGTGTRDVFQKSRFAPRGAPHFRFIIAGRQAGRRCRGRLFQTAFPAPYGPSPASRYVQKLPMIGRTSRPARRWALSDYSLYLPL
inactive: [1] 0.011 | [2] -0.027 | [3] -0.094 | [4] -0.02 | [5] 0.061

SMC3 (UniProt Q9UQE7)
Sequence of UniProt Q9UQE7 (Q9UQE7 whole entry, looked up): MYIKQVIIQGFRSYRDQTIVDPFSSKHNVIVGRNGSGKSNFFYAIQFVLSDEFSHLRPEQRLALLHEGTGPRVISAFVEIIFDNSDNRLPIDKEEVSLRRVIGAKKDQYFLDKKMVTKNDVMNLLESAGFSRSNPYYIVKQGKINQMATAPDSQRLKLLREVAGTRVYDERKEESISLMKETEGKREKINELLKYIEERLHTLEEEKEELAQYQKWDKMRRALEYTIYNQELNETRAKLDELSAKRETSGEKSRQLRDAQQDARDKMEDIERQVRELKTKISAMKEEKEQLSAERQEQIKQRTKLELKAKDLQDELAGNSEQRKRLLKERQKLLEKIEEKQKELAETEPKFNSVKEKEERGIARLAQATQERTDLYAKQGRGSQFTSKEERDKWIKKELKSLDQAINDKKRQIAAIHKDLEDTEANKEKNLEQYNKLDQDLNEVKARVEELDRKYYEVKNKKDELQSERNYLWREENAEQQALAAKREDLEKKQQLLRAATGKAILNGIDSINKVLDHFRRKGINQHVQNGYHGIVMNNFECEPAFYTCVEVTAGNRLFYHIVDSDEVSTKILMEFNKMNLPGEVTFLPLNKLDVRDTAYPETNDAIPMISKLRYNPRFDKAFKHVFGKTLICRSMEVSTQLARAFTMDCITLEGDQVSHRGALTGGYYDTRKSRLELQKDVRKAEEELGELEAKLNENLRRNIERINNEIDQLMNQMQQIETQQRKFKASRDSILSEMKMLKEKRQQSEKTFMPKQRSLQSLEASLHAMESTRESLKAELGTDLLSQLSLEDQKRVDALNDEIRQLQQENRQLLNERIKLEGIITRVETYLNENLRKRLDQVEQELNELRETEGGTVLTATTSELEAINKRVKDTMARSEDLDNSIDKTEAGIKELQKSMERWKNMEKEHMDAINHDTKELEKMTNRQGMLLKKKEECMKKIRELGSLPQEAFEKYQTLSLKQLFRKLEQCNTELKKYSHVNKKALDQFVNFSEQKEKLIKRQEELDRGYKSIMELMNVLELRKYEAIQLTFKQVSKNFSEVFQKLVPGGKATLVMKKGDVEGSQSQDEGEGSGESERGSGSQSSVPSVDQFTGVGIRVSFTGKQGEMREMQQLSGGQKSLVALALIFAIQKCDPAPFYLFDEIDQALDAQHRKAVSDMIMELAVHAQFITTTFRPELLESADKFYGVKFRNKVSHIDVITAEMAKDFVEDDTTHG
inactive: [1] -0.002 | [2] 0.011 | [3] -0.011 | [4] 0.037 | [5] 0.022

TAF9 (UniProt Q16594)
Sequence of UniProt Q16594 (Q16594 whole entry, looked up): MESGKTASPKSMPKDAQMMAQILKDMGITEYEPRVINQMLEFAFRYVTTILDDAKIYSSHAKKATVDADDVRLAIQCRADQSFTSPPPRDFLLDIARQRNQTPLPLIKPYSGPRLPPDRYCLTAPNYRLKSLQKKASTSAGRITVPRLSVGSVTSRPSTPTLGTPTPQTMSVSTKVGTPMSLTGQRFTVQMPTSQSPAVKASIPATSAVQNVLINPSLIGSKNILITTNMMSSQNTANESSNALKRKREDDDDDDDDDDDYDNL
inactive: [1] 0.04 | [2] -0.004 | [3] 0.05 | [4] 0.019 | [5] 0.021

TARDBP (UniProt Q13148)
Sequence of UniProt Q13148 (Q13148 whole entry, looked up): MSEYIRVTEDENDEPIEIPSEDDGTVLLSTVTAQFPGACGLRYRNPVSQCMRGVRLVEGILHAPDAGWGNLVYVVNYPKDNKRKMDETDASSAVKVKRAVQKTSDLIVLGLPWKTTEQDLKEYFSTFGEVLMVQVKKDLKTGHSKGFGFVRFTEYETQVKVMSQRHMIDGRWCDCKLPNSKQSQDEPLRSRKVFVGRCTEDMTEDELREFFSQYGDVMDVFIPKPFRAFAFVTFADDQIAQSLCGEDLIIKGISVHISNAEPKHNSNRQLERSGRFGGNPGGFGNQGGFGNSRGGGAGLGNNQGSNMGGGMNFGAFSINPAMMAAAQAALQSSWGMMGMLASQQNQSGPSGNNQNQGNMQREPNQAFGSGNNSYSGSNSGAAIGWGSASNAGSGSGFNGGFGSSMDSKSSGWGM
inactive: [1] -0.094 | [2] -0.012 | [3] 0.067 | [4] -0.145 | [5] -0.041

SLC27A4 (UniProt Q6P1M0)
Sequence of UniProt Q6P1M0 (Q6P1M0 whole entry, looked up): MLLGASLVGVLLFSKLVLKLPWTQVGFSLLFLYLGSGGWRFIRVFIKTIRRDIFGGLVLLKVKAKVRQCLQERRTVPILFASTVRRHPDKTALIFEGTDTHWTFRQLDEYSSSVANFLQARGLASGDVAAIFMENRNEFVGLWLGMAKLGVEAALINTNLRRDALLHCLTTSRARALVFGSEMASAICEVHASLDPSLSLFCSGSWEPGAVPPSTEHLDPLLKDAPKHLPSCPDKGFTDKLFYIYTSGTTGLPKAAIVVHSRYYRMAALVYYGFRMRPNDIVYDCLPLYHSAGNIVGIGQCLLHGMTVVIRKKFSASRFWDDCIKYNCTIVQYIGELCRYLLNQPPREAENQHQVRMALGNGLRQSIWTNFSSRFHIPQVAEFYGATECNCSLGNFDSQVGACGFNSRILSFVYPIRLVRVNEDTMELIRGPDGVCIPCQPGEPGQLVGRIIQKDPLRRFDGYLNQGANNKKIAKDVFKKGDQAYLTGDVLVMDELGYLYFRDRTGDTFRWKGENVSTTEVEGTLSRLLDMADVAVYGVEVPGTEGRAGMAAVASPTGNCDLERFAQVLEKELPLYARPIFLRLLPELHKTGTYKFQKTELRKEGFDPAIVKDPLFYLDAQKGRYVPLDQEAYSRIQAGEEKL
inactive: [1] 0.106 | [2] -0.006 | [3] 0.054 | [4] -0.002 | [5] 0.121

Reference: the supplement of paper PMC10849652
